Assay results taken from PubChem BioAssay (NCI).
Compounds without any hit were thinned out: in the full panel of roughly 83,000, 20% have a hit.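 For each line, cells grew in 96-well plates with the test compound present at a single concentration for 48 hours.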 Active and inactive are the calls of the source. How the source made its calls: active means growth percent below 10; inactive means the rest.

What was measured:
Assay in all cases: NCI-60 one-dose screen, 48 h (100 = growth as untreated, 0 = no growth, -100 = all killed)
[1] = test system: SK-MEL-2 melanoma; settings: 10 µM unless noted
[2] = test system: EKVX NSCLC; settings: 10 µM unless noted
[3] = test system: SN12C renal; settings: 10 µM unless noted
[4] = test system: UO-31 renal; settings: 10 µM unless noted
[5] = test system: TK-10 renal; settings: 10 µM unless noted
[6] = test system: ACHN renal; settings: 10 µM unless noted
[7] = test system: CAKI-1 renal; settings: 10 µM unless noted
[8] = test system: A498 renal; settings: 10 µM unless noted
[9] = test system: CCRF-CEM leukemia; settings: 10 µM unless noted
[10] = test system: MOLT-4 leukemia; settings: 10 µM unless noted
[11] = test system: SR leukemia; settings: 10 µM unless noted
[12] = test system: OVCAR-8 ovarian; settings: 10 µM unless noted
[13] = test system: OVCAR-5 ovarian; settings: 10 µM unless noted
[14] = test system: SK-OV-3 ovarian; settings: 10 µM unless noted
[15] = test system: IGROV1 ovarian; settings: 10 µM unless noted
[16] = test system: HS 578T breast; settings: 10 µM unless noted
[17] = test system: NCI/ADR-RES ovarian; settings: 10 µM unless noted
[18] = test system: RPMI-8226 leukemia; settings: 10 µM unless noted
[19] = test system: OVCAR-4 ovarian; settings: 10 µM
[20] = test system: OVCAR-3 ovarian; settings: 10 µM unless noted

Measured: growth

C=C(C)[C@@H]1CC[C@]2(C)[C@H](CC=C3[C@@H]4[C@@H](C)[C@H](C)CC[C@]4(C(N)=O)CC[C@]32C)[C@@]1(C)CCC#N
active: [1] -62.5% [100 µM] | [3] -75.7% [100 µM] | [4] -91.5% [100 µM] | [5] -10.2% [100 µM] | [6] -1.6% [100 µM] | [7] 6.4% [100 µM] | [8] -33.6% [100 µM] | [9] -7.62% [100 µM] | [10] -1.01% [100 µM] | [12] 3.49% [100 µM] | [13] 1.03% [100 µM] | [14] 5.31% [100 µM] | [15] 7.81% [100 µM] | [16] 5.08% [100 µM] | [17] -32% [100 µM]
inactive: [2] 11.8% [100 µM] | [11] 30.2% [100 µM]

CCCCC(CC)COC(=O)C[N+](C)(C)CCOC(c1ccccc1)c1ccccc1 (stereo not given)
active: [1] -26.9% | [11] -30.2% | [18] -61% | [15] -0.732%
inactive: [2] 57.9% | [3] 43.2% | [4] 95.6% | [5] 53.7% | [6] 101% | [7] 97.4% | [8] 101% | [9] 20.4% | [12] 48.8% | [13] 75.6% | [19] 22.9% | [14] 59% | [20] 19.2% | [16] 69.7% | [17] 99.1%

O=c1c2c3c(sc2n2cnnc2n1Cc1ccccc1)CCCC3
active: [4] 7.39%
inactive: [1] 97.6% | [2] 71.2% | [3] 105% | [5] 115% | [6] 99.1% | [7] 95.3% | [8] 92.1% | [9] 82.4% | [11] 78.6% | [18] 72.8% | [12] 97.4% | [13] 89.6% | [19] 106% | [14] 106% | [20] 98% | [16] 94.2% | [17] 96.9%

C=C(C)C1CCC2(C(=O)O)CCC3(C)C(CCC4C5(C)CCC(OC(=O)NCc6ccccc6)C(C)(C)C5CCC43C)C12 (stereo not given)
inactive: [1] 54.6% | [2] 29.1% | [3] 42.3% | [4] 40.3% | [5] 59.2% | [6] 30.3% | [7] 16.1% | [8] 56.3% | [9] 36.6% | [10] 29.4% | [11] 41.7% | [12] 45.5% | [13] 75.6% | [19] 30.7% | [14] 68.9% | [20] 19% | [16] 84.7% | [17] 44.8%

c1ccc(-c2nnc(-c3c[nH]c4ncccc34)s2)cc1
inactive: [1] 103% | [2] 37.2% | [3] 86.6% | [4] 51.6% | [5] 124% | [6] 69.4% | [7] 53.3% | [8] 67.3% | [9] 101% | [10] 83.4% | [11] 83.6% | [12] 98.9% | [13] 125% | [19] 89.4% | [15] 54.6% | [20] 88.5% | [16] 97.1% | [17] 95.7%

O=C(CSc1nc2ccc([N+](=O)[O-])cc2[nH]1)Nc1ccc(F)c(Cl)c1
active: [1] -7.66% | [3] 3.12% | [4] 3.59% | [7] 9.26% | [8] -13.1% | [10] 5.63% | [11] 5.97% | [19] 2.64%
inactive: [2] 11.1% | [5] 25.1% | [6] 16.9% | [9] 19% | [12] 15.5% | [13] 50.9% | [14] 21.4% | [15] 36.1% | [20] 16.5% | [16] 20.3% | [17] 22.4%

CCCCN(CC)CC(CC)Nc1cc(OC)cc2cccnc12 (stereo not given)
inactive: [1] 115% | [2] 128% | [3] 99.7% | [4] 102% | [5] 100% | [6] 104% | [7] 111% | [8] 112% | [9] 99.6% | [11] 113% | [18] 105% | [12] 103% | [13] 103% | [19] 115% | [14] 127% | [20] 107% | [17] 101%

CC(C)C1=NOC(=O)C1=Cc1cn(-c2ccccc2)nc1-c1ccc(Cl)cc1
active: [9] 4.95% | [10] -4.85% | [11] -22% | [18] -28.5%
inactive: [1] 85.6% | [2] 98.5% | [3] 78.2% | [4] 71.4% | [5] 83.3% | [6] 82.6% | [8] 91.4% | [12] 79.2% | [13] 99.1% | [19] 98.2% | [14] 106% | [15] 79.6% | [20] 86.2% | [16] 77.4% | [17] 91.7%

C1=C[C@H]2O[C@@H]1c1ccc3[nH]ccc3c12
inactive: [1] 95.7% | [2] 105% | [3] 102% | [4] 98.3% | [5] 105% | [6] 107% | [7] 89.6% | [8] 98.6% | [10] 56% | [11] 84.6% | [18] 93.8% | [12] 104% | [13] 105% | [19] 115% | [14] 98.7% | [20] 110% | [16] 119% | [17] 63.7%

CCCSc1nc(N)nc2nc[nH]c12
inactive: [1] 106% | [2] 106% | [3] 98.3% | [4] 93.5% | [5] 154% | [6] 96.4% | [7] 128% | [8] 123% | [10] 121% | [11] 107% | [18] 101% | [12] 99.8% | [13] 108% | [19] 114% | [15] 80.8% | [20] 103% | [16] 135% | [17] 108%

CCN(CCO)CCC(=O)c1ccc([N+](=O)[O-])cc1
inactive: [1] 107% | [2] 103% | [3] 107% | [4] 75% | [5] 99.8% | [6] 110% | [7] 102% | [8] 87% | [10] 114% | [11] 107% | [18] 104% | [12] 101% | [13] 116% | [19] 103% | [14] 107% | [15] 108% | [20] 104% | [16] 101% | [17] 102%

COCCCNc1nc(NC(=O)c2cc(OC)cc(OC)c2)cc(-c2cccnc2)n1
inactive: [1] 78.8% | [2] 105% | [3] 95.3% | [4] 56.7% | [5] 86.7% | [6] 98.2% | [7] 99.4% | [8] 67.7% | [10] 83.5% | [11] 80.6% | [18] 69.3% | [12] 79.3% | [13] 95.7% | [19] 108% | [14] 105% | [15] 102% | [20] 113% | [16] 95.3% | [17] 83.5%

Cc1ccccc1-n1nnc(C(=O)Nc2nc3ccc(F)cc3s2)c1C
inactive: [1] 65.3% | [2] 64.9% | [3] 68.6% | [4] 58% | [5] 71.4% | [6] 64.7% | [7] 49.6% | [8] 31.4% | [10] 43.7% | [11] 55.9% | [18] 45% | [12] 73.2% | [13] 82.2% | [19] 10.6% | [15] 75.7% | [20] 57.9% | [16] 73.6% | [17] 60.7%

CC(C)c1ccc(C(=O)Nc2nc3ccc(O)cc3s2)cc1
active: [7] -5.74%
inactive: [1] 78% | [2] 37.4% | [3] 39.4% | [4] 22.1% | [5] 70.3% | [6] 21.3% | [8] 38% | [10] 13.5% | [11] 17.1% | [18] 28.9% | [12] 40.6% | [13] 40.6% | [19] 33.9% | [14] 89.2% | [15] 49.1% | [20] 54.1% | [16] 72.3% | [17] 25.7%

Nc1nc(N)c2c(n1)NC(c1ccc(F)cc1)C1CCc3ccccc3C1=N2 (stereo not given)
active: [11] 9.32%
inactive: [1] 97.7% | [2] 45.3% | [3] 63.1% | [4] 59.7% | [5] 36.3% | [6] 49.7% | [7] 44.8% | [8] 58.1% | [10] 19.9% | [18] 42.3% | [12] 70.4% | [13] 110% | [19] 36% | [14] 63.9% | [15] 83.6% | [20] 48.2% | [16] 84.1% | [17] 43.7%
